The source of these data is the supplement of paper PMC10498489.

Molecules are shown by their SMILES. The whole screen tested about 2,300 compounds, of which about 330 (14%) showed activity. Only a sample is shown. Values without a mark were called inactive.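 Rule for the calls: active = median modified Z-score above 1.96; inactive = 1.96 or below.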

The test relates to HepG2 Srxn1-GFP reporter cells (+30 nM CDDO-Me). In words: Srxn1-GFP intensity median modified Z-score relative to plate median; higher = stronger NRF2 / oxidative stress reporter activation, active = hit call of the paper. Particulars: 10 µM; exposure time: 24h. In outline:
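HepG2 Srxn1-GFP BAC reporter cells were seeded at 20,000 per well in 96-well plates and co-exposed for 24 h to compound at 10 μM and an NRF2 activator at 30 nM, with DMSO at ≤0.1%, in three replicate plates. Cells were fixed with formaldehyde, stained with Hoechst and imaged by confocal microscopy, and cytoplasmic GFP was measured per cell, with images holding under 100 cells discarded. The reported value is the median over replicates of each plate's modified Z-score of GFP intensity. For this score, scaling used 1.4826 × median absolute deviation.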
As for `O=c1n(CCCN2CCN(c3cccc(Cl)c3)CC2)nc2ccccn12` [euspeclibcmpd533], the “Srxn1-GFP intensity median modified Z-score” value is 0.
Turning to `CCC1(CC)C(=O)CC=NC1=O` [euspeclibcmpd1119], the “Srxn1-GFP intensity median modified Z-score” value is -0.354.
In the case of `CC[C@@]1(O)CC(=O)c2c(cc3c(O)c4c(O)ccc(O)c4c(O)c3c2O)C1C(=O)OC` (stereo partly drawn) [euspeclibcmpd1470], the “Srxn1-GFP intensity median modified Z-score” value was 70.7 (active).
For the compound `CC(=O)C1CCC2C3CC=C4C[C@@H](O)CC[C@]4(C)C3CC[C@]12C` (some centres not stated) [euspeclibcmpd1041], the “Srxn1-GFP intensity median modified Z-score” value was 0.815.
Take `COc1ccc(-c2cc(=O)c3c(OC)c(OC)c(OC)c(OC)c3o2)cc1` [euspeclibcmpd1464]: the “Srxn1-GFP intensity median modified Z-score” value is 6.78 (active).
In the case of `COC1=CC(/C=C/c2ccccc2)OC(=O)C1` (stereo not drawn) [euspeclibcmpd1481] it was -0.206.
On to `C[C@]12CCC3c4ccc(O)cc4CCC3C1CC[C@@H]2O` (some centres not stated) [euspeclibcmpd115], for which the “Srxn1-GFP intensity median modified Z-score” value was -0.23.
With `NC(=O)CN1CCCCCCC1=O`, the “Srxn1-GFP intensity median modified Z-score” value was 0.32.
In the case of `O=C(C(=O)c1ccccc1)c1ccccc1` it was 1.75; in that of `COC1=CC(=O)C(=O)C=C1C=CCc1ccccc1` [euspeclibcmpd1419], 9.05 (active).
Turning to `CC(C)=CCc1c2c(c3occ(-c4ccc(O)c(O)c4)c(=O)c3c1O)C=CC(C)(C)O2` [euspeclibcmpd1728], the “Srxn1-GFP intensity median modified Z-score” value was 156 (active).
The value for `CC(N=C(N=c1cc[nH]cc1)NC#N)C(C)(C)C` (configuration not stated) [euspeclibcmpd960] was 0.333; that for `COC(C)(C)CCC[C@H](C)C=CC=C(C)CC(=O)OC(C)C` [euspeclibcmpd1162] was 0.521; that for `COCCN(Cc1ccccn1)C(=O)C1CCN(C)C(=O)C1` (configuration not stated) was 0.317.
As to `COc1c(CC(=O)c2cc3c(cc2O)OC(C)(C)C(O)C3)ccc2c1C=CC(C)(C)O2` (configuration not stated) [euspeclibcmpd1608], the “Srxn1-GFP intensity median modified Z-score” value was 7.77 (active).
Consider `C=C1c2cccc(O)c2C(=O)C2C(=O)[C@]3(O)C(=O)C(C(N)=O)C(=O)C(N(C)C)[C@@H]3[C@@H](O)[C@H]12` (some centres not stated) [euspeclibcmpd374], for which the “Srxn1-GFP intensity median modified Z-score” value was 0.0721.
As to `Cc1ccc(Cl)c2cccnc12`, the “Srxn1-GFP intensity median modified Z-score” value is 1.45.
Turning to `CCN(CC)CCc1nc(-c2ccccc2)no1` [euspeclibcmpd2430], the “Srxn1-GFP intensity median modified Z-score” value is 10.5 (active).
Consider `CC(=O)O[C@@H]1CC2C(C)(C)C(=O)C3OC3[C@]2(C)C2CC[C@@]3(C)[C@H](c4ccoc4)OC(=O)C4OC43[C@@]21C` (some centres not stated) [euspeclibcmpd1644], for which the “Srxn1-GFP intensity median modified Z-score” value was 5.41 (active).
Regarding `NCCS(=O)(=O)O` [euspeclibcmpd625], the “Srxn1-GFP intensity median modified Z-score” value is -0.209.
As to `COc1cc(-c2coc3cc(OC)c(OC)c(OC)c3c2=O)cc(OC)c1OC` [euspeclibcmpd1402], the “Srxn1-GFP intensity median modified Z-score” value was -0.364.
Regarding `NCCCS(=O)(=O)O` [euspeclibcmpd386], the “Srxn1-GFP intensity median modified Z-score” value was -0.0155.
In the case of `Oc1ccc(C(O)O)[nH]1` [euspeclibcmpd1237] it was -0.421.
For the compound `CC(C=Cc1c(C)c(O)c2ccccc2c1O)=CCC[C@H](C)CCC[C@H](C)CCCC(C)C` [euspeclibcmpd621], the “Srxn1-GFP intensity median modified Z-score” value is -0.697.
`CN(C)CCCN1c2ccccc2Sc2ccc(Cl)cc21` [euspeclibcmpd59]: the “Srxn1-GFP intensity median modified Z-score” value is 0.609.
On to `Cn1c(O)cc(-c2ccccc2)c1O` [euspeclibcmpd796], for which the “Srxn1-GFP intensity median modified Z-score” value was -0.502.
For the compound `O=C(/C=C/c1ccccc1)c1ccc(O[C@@H]2O[C@H](CO)[C@@H](O)[C@H](O)[C@H]2O)cc1O` [euspeclibcmpd1690], the “Srxn1-GFP intensity median modified Z-score” value is -0.0185.
On to `O=C(OOC(=O)c1ccccc1)c1ccccc1` [euspeclibcmpd511], for which the “Srxn1-GFP intensity median modified Z-score” value was -0.314.
In the case of `N=c1[nH]c(=O)[nH]cc1F` [euspeclibcmpd698] it was 1.2; in that of `CCCCCCCCCCC[C@@H](C[C@H]1OC(=O)C1CCCCCC)OC(=O)C(CC(C)C)NC=O` (some centres not stated) [euspeclibcmpd681], -0.557.
In the case of `CC1(C)O[C@@H]2CC3C4CC=C5CC(=O)C=C[C@]5(C)[C@@]4(F)[C@@H](O)C[C@]3(C)[C@]2(C(=O)CO)O1` (some centres not stated) [euspeclibcmpd303] it was -0.909.
In the case of `C=CCSCC=C` [euspeclibcmpd1525] it was 2.8 (active); in that of `CC(=O)OCC(=O)[C@@]1(O)CCC2C3CC=C4CC(=O)CC[C@]4(C)[C@@]3(F)[C@@H](O)C[C@@]21C` (some centres not stated) [euspeclibcmpd127], -0.373; in that of `CC(=O)O[C@@H]1C[C@@]2(C)C(CC[C@@H]2C(C)=O)C2CC=C3CC(=O)CC[C@]3(C)C21` (some centres not stated) [euspeclibcmpd1433], 0.0291.
As for `N=c1ccn(C2CSC(CO)O2)c(=O)[nH]1` (configuration not stated) [euspeclibcmpd613], the “Srxn1-GFP intensity median modified Z-score” value was -0.762.
In the case of `O=C(C=Cc1ccc(O)c(O)c1)OC(Cc1ccc(O)c(O)c1)C(=O)O` (stereo not drawn) [euspeclibcmpd2083] it was -0.529.
As to `CC(=O)O[C@H]1C[C@@H](OC(C)=O)C(C)(C)C2CC(=O)[C@]3(C)C(CC[C@@]4(C)[C@H](c5ccoc5)OC(=O)C5O[C@]543)[C@]21C` (some centres not stated) [euspeclibcmpd1589], the “Srxn1-GFP intensity median modified Z-score” value was 0.448.
On to `CN=C(NC#N)NCCSCc1[nH]cnc1C` [euspeclibcmpd338], for which the “Srxn1-GFP intensity median modified Z-score” value is 3.04 (active).
On to `CCCCCCc1ccc(O)cc1O` [euspeclibcmpd2121], for which the “Srxn1-GFP intensity median modified Z-score” value was 3.73 (active).
`COc1cc(O)c(C(=O)C=Cc2ccc(O)c(OC)c2)c(OC)c1` [euspeclibcmpd2193]: the “Srxn1-GFP intensity median modified Z-score” value was -0.497.
Regarding `CC(C)CC(N)C(=O)NC(C)C(=O)O` (configuration not stated) [euspeclibcmpd1745], the “Srxn1-GFP intensity median modified Z-score” value was 0.124.
In the case of `CC(=O)OC1CCC2(C)C(=CCC3C2CCC2(C)C(C(=O)O)CCC32)C1` (configuration not stated), the “Srxn1-GFP intensity median modified Z-score” value was 0.226.
The value for `Cc1c(C)c(O)c(C(=CCCCCC(=O)O)c2ccccc2)c(C)c1O` [euspeclibcmpd470] was -0.366; that for `N#Cc1ccc(C(=O)NCCCCN2CCOCC2)cc1` was 0.374.
`COc1[nH]c(=N)nc2c1ncn2C1OC(CO)C(O)C1O` (configuration not stated) [euspeclibcmpd1835]: the “Srxn1-GFP intensity median modified Z-score” value is -0.349.
Take `CC(C)C(C)/C=C/C(C)C1CCC2C3=CC=C4CC(O)CCC4(C)C3CCC21C` (stereo not drawn) [euspeclibcmpd1597]: the “Srxn1-GFP intensity median modified Z-score” value was 5.02 (active).
For `CC(C)=CCC=C(C)C=Cc1c(C)c(O)c2ccccc2c1O` [euspeclibcmpd1484], the “Srxn1-GFP intensity median modified Z-score” value is -0.304.
For `CCCCCCCCCCCCCCCC(=O)OCC(O)CO` (configuration not stated) [euspeclibcmpd1622], the “Srxn1-GFP intensity median modified Z-score” value is -0.224.
For `CC[C@H]1OC(=O)C(C)[C@@H](O[C@H]2C[C@@](C)(OC)[C@@H](O)[C@H](C)O2)[C@H](C)[C@@H](O[C@@H]2O[C@H](C)C[C@H](N(C)C)[C@H]2O)[C@](C)(O)CC(C)C(=O)C(C)[C@@H](O)[C@]1(C)O` (some centres not stated) [euspeclibcmpd2296], the “Srxn1-GFP intensity median modified Z-score” value was -0.138.
In the case of `CCn1cc(N(CC(C)C)S(=O)(=O)CCC2CCOCC2)cn1` it was 1.44; in that of `COc1cc(=NS(=O)(=O)c2ccc(N)cc2)[nH]cn1` [euspeclibcmpd400], -0.55.
`O=C(N[C@@H](CO)[C@H](O)c1ccc([N+](=O)[O-])cc1)C(Cl)Cl` [euspeclibcmpd53]: the “Srxn1-GFP intensity median modified Z-score” value is -0.347.
In the case of `COc1cc(C(=O)OCCCN2CCCN(CCCOC(=O)c3cc(OC)c(OC)c(OC)c3)CC2)cc(OC)c1OC` [euspeclibcmpd1946], the “Srxn1-GFP intensity median modified Z-score” value was 6.07 (active).
In the case of `C[C@]12CCC(=O)CC1=CC=C1C2CC[C@@]2(C)C1CC[C@@]21CCC(=O)O1` (stereo partly drawn) [euspeclibcmpd726], the “Srxn1-GFP intensity median modified Z-score” value is 0.642.
For `N=c1[nH]cnc2c1ncn2[C@@H]1O[C@H](CO)[C@@H](O)[C@H]1O` [euspeclibcmpd2100], the “Srxn1-GFP intensity median modified Z-score” value was -0.0799.
Take `Cc1cc(=O)n(-c2ccccc2)[nH]1` [euspeclibcmpd1143]: the “Srxn1-GFP intensity median modified Z-score” value is -0.434.
As for `COc1ccc2cc3[n+](cc2c1OC)CCc1cc2c(cc1-3)OCO2` [euspeclibcmpd1051], the “Srxn1-GFP intensity median modified Z-score” value is 6.03 (active).
As for `C=C1C(=O)O[C@@H]2C[C@@]3(C)CCC[C@H](C)C3=C[C@H]12` [euspeclibcmpd1482], the “Srxn1-GFP intensity median modified Z-score” value is 10.2 (active).
Turning to `CC1(C)O[C@@H]2CC3C4CC(F)=C5CC(=O)C=CC5(C)C4C(O)CC3(C)[C@]2(C(=O)CO)O1` (some centres not stated) [euspeclibcmpd414], the “Srxn1-GFP intensity median modified Z-score” value is 0.0846.
In the case of `CC(C)C=CC=CCC(=O)N[C@@H](CC(N)=O)C(=O)N[C@@H]1C(=O)N[C@H](c2ccc(O)cc2)C(=O)N[C@H](CCCN)C(=O)N[C@H]([C@H](C)O)C(=O)N[C@@H](c2ccc(O)cc2)C(=O)N[C@H](c2ccc(O)cc2)C(=O)N[C@@H]([C@H](C)O)C(=O)N[C@@H](Cc2ccccc2)C(=O)N[C@H](CCCN)C(=O)N[C@@H](c2ccc(O[C@@H]3O[C@H](CO)[C@H](O)[C@@H](O)[C@@H]3O[C@@H]3O[C@H](CO)[C@@H](O)[C@H](O)[C@H]3O)cc2)C(=O)NC(C(C)O)C(=O)N[C@@H](c2ccc(O)cc2)C(=O)NCC(=O)N[C@@H](CC(C)C)C(=O)N[C@H](C)C(=O)N[C@@H](c2ccc(O)c(Cl)c2)C(=O)O[C@@H]1C(N)=O` (some centres not stated) [euspeclibcmpd1079] it was 0.139; in that of `CSc1ccc2c(c1)C(N1CCN(C)CC1)Cc1ccccc1S2` (configuration not stated) [euspeclibcmpd1144], 28.4 (active).
The value for `CC(C)(C)NCC(O)COc1cccc2c1C[C@H](O)[C@H](O)C2` (some centres not stated) [euspeclibcmpd814] was 0.0394; that for `O=C(CCCN1CCN(c2ccccn2)CC1)c1ccc(F)cc1` [euspeclibcmpd1317] was 0.00738; that for `NC(Cc1cc(I)c(Oc2ccc(O)c(I)c2)c(I)c1)C(=O)O` (configuration not stated) [euspeclibcmpd346] was -0.0135.
In the case of `Clc1ccc(CON=C(Cn2ccnc2)c2ccc(Cl)cc2Cl)c(Cl)c1` [euspeclibcmpd747] it was -0.564; in that of `CCC(/C=C/[C@@H](C)[C@H]1CCC2C3CC=C4C[C@@H](O)CC[C@]4(C)C3CC[C@@]21C)C(C)C` (stereo partly drawn) [euspeclibcmpd1549], -0.0971.
`COc1ccc(CC(=O)c2ccc(O)cc2O)cc1` [euspeclibcmpd1699]: the “Srxn1-GFP intensity median modified Z-score” value was 1.77.
